Screening data (PubChem BioAssay)
Shown are actives, neighbours in structure and some others; about 19% of the full set was active somewhere.
IL1B secr inh – inflammasome signaling inhibition, IL-1 beta readout; activity change, % at 57.5 µM; actives 4.7% (n = 360,000); THP-1 LPS/ATP IL-1B secretion, AlphaLISA, 16 h; active compounds read low; in the data active means activity change below about -50%; inconclusive means mostly about -30% to -49%
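THP-1 cells pretreated 1 hr with compounds (up to 57.5 uM final), then stimulated with LPS (250 ng/mL final) plus ATP (1.25 mM final); secreted IL-1B measured by AlphaLISA after 16 hr, decreased signal indicating inhibition.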
DT40 TDP1 CPT – DT40-hTDP1 cell growth loss with CPT; chicken DT40 Tdp1-/-;hTDP1 cells + 20 nM CPT, ATP luminescence, 48 h; actives 12% (n = 420,000); Potency, µM (top dose mostly 46.2 µM), for the others: at the top dose activity change, negative = growth inhibition, most hits filed as inhibitors; AID 686979; further: potency means the concentration at half of the fitted maximal effect; nearly all actives have a fitted effect of over 55% in size
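Cell growth measured by CellTiter-Glo luminescence after a minimum 48 h, 37 C compound exposure with 20 nM CPT in Tdp1-knockout DT40 cells stably expressing hTDP1, seeded 400/well; qHTS titration format.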
HT1080 IDH1KD tx – HT-1080 IDH1 knockdown cell toxicity (counter line) | HT-1080 IDH1 knockdown viability, ATP luminescence, 48 h | Potency, µM (top dose mostly 46.1 µM), for inactives: at the top dose activity, negative = toxicity, most hits filed as cytotoxic | actives 2% (n = 360,000) | AID 686971;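 further: potency means the concentration at half of the fitted maximal effect; 0% = DMSO wells and -100% = cell-free medium wells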
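In this qHTS, HT-1080 cells depleted of IDH1 are exposed for 48 h at 37 °C to compound titrations. Toxicity is scored from CellTiter-Glo luminescence, with DMSO as full viability and medium alone as none.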
TDP1 cell noCPT – qHTS for Inhibitors of human tyrosyl-DNA phosphodiesterase 1 (TDP1): qHTS in cells in absence of CPT | DT40 Tdp1-/- hTDP1 cells, no CPT, ATP luminescence, 48 h | AID 686978, 2013 | Potency, µM (top dose mostly 46.2 µM), for the others: at the highest dose activity change, negative = growth inhibition, hits mostly inhibitors | actives 15% (n = 420,000); further: potency means the concentration at half of the fitted maximal effect; nearly all actives have a fitted effect of over 55% in size
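Compound effects on proliferation are scored in DT40 Tdp1-/-;hTDP1 cells in the absence of CPT. ATP levels (CellTiter-Glo luminescence) are recorded after a ≥48 hr, 37 °C incubation.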
HT1080-NT tox – kills 2HG-producing HT-1080-NT fibrosarcoma cells | HT-1080-NT fibrosarcoma viability, CellTiter-Glo ATP luminescence, 48 h | Potency, µM (titrated, usually from 46.1 µM), inactives show top-dose activity, negative = less viability, most hits filed as cytotoxic | actives 1.6% (n = 360,000);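 further: NT is the 2HG producing partner of a matched IDH1 knockdown line; potency means the concentration at half of the fitted maximal effect; 0% = DMSO-treated cells and -100% = media-only wells without cells; nearly all actives have a fitted effect of over 55% in size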
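Fibrosarcoma NT cells, 750 per well in 5% FBS RPMI, were exposed to compound for 48 hours. Viability: CellTiter-Glo luminescence.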
Active calls of the source: *; ? = inconclusive; . = no result given; [ ] = remark or other dose. Unless noted, the call rests on the fitted dose curve; in most records, active means well fitted curve in the direction sought with a large enough effect; inconclusive means small, poorly fitted or top-dose-only effect, or another doubt; inactive means no such curve, though single readings can be large; an effect the other way counts as inactive or inconclusive. Unless noted, on the % scale 0 is the no-effect control and ±100 the full control effect.

SMILES	IL1B secr inh	DT40 TDP1 CPT	HT1080 IDH1KD tx	TDP1 cell noCPT	HT1080-NT tox
OCc1ccc(-c2cccc3nccn23)cc1	2	5%	1%	-14%	33%
Cn1c(=O)c2cc(NC(=O)Cc3ccccc3F)ccc2n1-c1ccc(C(C)(C)C)cc1	0	23µM*	-28%	16µM*	?
Cc1ccc2oc3c(c(=O)c2c1)C(c1ccc(F)cc1)N(Cc1ccc2c(c1)OCO2)C3=O (configuration not stated)	.	4%	.	-2%	.
Cc1ccccc1NC(=O)c1nc(S(C)(=O)=O)ncc1Cl	-98*	2.3µM*	15µM*	2.3µM*	15µM*
Cc1cccc(OC(=O)c2nc(SCc3ccccc3F)ncc2Cl)c1	.	-3%	.	-15%	.
COc1ccc(-c2nnc(C3CCN(S(=O)(=O)c4ccccc4)CC3)o2)cc1	-7	?	-6%	?	-11%
CN(C)c1nc(Cl)nc(N(C#N)CCOc2ccccc2)n1	-86*	-9%	2%	16%	-3%
COc1cc2sc3cc(NCC[C@@H]4CCCN4C)ccc3c(=O)c2cc1OC	-60*	?	-2%	?	-3%
CCOc1cccc(CC(=O)N2CCc3c([nH]c4ccccc34)C2c2ccc(C)cc2)c1OCC (configuration not stated)	.	?	.	18µM*	.
CCOC(=O)C1=C(C)N(c2ccc(C)c(C)c2)C(=O)/C1=C\c1ccco1	-4	-7%	-20%	?	2%
Cc1cccc(-c2nnc(SCc3cc(=O)c4cccc(Cl)c4[nH]3)n2C)c1	.	23µM*	.	16µM*	.
O=C(Nc1cccc(C(F)(F)F)c1)c1cccnc1N1CCN(c2ccccc2)CC1	-77*	?	-2%[9.24 µM]	18µM*	?
COc1ccccc1CCn1c(=O)c(-c2ccc(F)cc2)nc2cncnc21	.	8%	.	0%	.
O=C(CSc1nc(=O)[nH]c2c1CCCC2)Nc1cc(C(F)(F)F)cc(C(F)(F)F)c1	16	18µM*	-7%	23µM*	-3%
CCOc1ccc(N(C)S(=O)(=O)c2ccc3[nH]cc(C(=O)NCC(OC)OC)c(=O)c3c2)cc1	5	?	0%	26µM*	-2%
O=C(COc1ccccc1C(=O)Nc1ccccc1)Nc1ccc(-c2ccccc2)cc1	.	?	.	11µM*	.
CC(C)c1c(C(=O)N/N=C2\CCc3ccccc32)nnn1-c1nonc1N	-11	0%	18%	0%	1%
COc1ccc(Cl)cc1-c1cc(C(=O)Nc2ccc(C)c(NS(C)(=O)=O)c2)[nH]n1	?	18µM*	23µM*	21µM*	21µM*
COc1ccc(OC)c(CNc2ncnc3onc(-c4ccc(Cl)cc4)c23)c1	.	2.6µM*	.	2.9µM*	.
CCOc1ccccc1NC(=O)CSc1nc2c(oc3ccccc32)c(=O)n1-c1ccc(F)cc1	.	8.2µM*	.	6.5µM*	.
CCCCc1nnc(SCCSc2nnc(CCCC)n2N)n1N	-2	4%	3%	4%	7%
COc1ccc2c(c1)sc1nc(=O)ccn12	-8	9%	19%	-27%	-3%
CCCCN1C(=N)N([C@@H](CCC)CN2CCC[C@H]2CN2C(N)=NC[C@H]2CC(C)C)C[C@H]1Cc1ccccc1	-28	?	-4%	?	2%
CN1C(=O)C2(c3ccccc31)N(c1cccc(C(F)(F)F)c1)C(=O)CS2(=O)=O (configuration not stated)	.	-25%	.	-14%	.
Cc1cccc(C)c1N1CC(c2nc3ccccc3n2CC(=O)OC(C)C)CC1=O (configuration not stated)	.	?	.	16µM*	.
CC(C)NS(=O)(=O)c1ccc(CCC(=O)Nc2cc(Cl)ccc2Oc2ccccc2)cc1	-16	23µM*	-10%	23µM*	-12%
O=C(COC(=O)CSc1ccc(Cl)cc1)NCCc1ccccc1	-4	?	-10%	-15%	-18%
